# Screens deposited in PubChem BioAssay by several laboratories.
# In the library only some 3.7% were active in any assay of this set; here they are far more common.
# Rce1 inhib: inhibitors of yeast Ras-converting enzyme; 0.27% of 290,000 active; calls only; yeast membranes, quenched prenylated peptide cleavage fluorescence; Q03530;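 active = fall in fluorescence gain of 50% or more versus controls, with final raw signal at or below 3038400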;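 note: plate controls were neutral control wells for no effect and wells lacking membranes for full effect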
# Target sequence (Q03530 whole entry, looked up): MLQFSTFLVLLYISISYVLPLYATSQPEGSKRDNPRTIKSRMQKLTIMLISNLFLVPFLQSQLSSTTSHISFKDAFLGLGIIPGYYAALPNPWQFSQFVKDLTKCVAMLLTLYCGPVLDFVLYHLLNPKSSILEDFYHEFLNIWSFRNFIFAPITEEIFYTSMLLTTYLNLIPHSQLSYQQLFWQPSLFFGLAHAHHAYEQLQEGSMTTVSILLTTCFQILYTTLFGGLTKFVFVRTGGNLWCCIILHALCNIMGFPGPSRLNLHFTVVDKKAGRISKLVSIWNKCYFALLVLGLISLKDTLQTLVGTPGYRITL
# PfHsp90 yeast 2: growth inhibition of yeast expressing Plasmodium Hsp90. S. cerevisiae expressing PfHsp90, BacTiter-Glo ATP, 48 h; yeast lacking PDR1 and PDR3 efflux regulators. 0.32% of 310,000 active. AID 504621. inhibition, % at 9.4 µM;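 active = every replicate shows inhibition above about 80%, whatever the replicate mean, limit read from the data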;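 note: 0% = DMSO neutral controls and 100% = 20 µM radicicol positive controls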
# TIM10 inh: inhibits growth of TIM10 yeast strain | S. cerevisiae TIM10 strain growth, BacTiter-Glo luminescence, 24 h | inhibition, % at 10 µM | 1.4% of 330,000 active | AID 463195;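 active = inhibition of 40% or more at the single tested concentration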;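 note: wild-type TIM10 isogenic control strain grown at permissive 25 °C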
# tim10-1 inh: inhibits growth of tim10-1 mutant yeast | S. cerevisiae tim10-1 ts strain growth, BacTiter-Glo, 24 h | inhibition, % at 20 µM | 2.2% of 330,000 active;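 active = inhibition of at least 40%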;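 note: mutant grown at 25 °C; 0% = DMSO wells with yeast and 100% = wells holding no yeast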
# tim23-1 inh: tim23-1 yeast growth inhibition | S. cerevisiae tim23-1 growth, BacTiter-Glo luminescence, 24 h | inhibition, % at 20 µM | 1.3% of 330,000 active | AID 463212;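 active = growth inhibition of the mutant yeast at or above 50%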;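 note: temperature-sensitive mutant grown at 25 °C; plate controls were DMSO-treated mutant yeast for no effect and medium wells lacking yeast for full effect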
# tim10-1 confirm: tim10-1 yeast growth inhibition, confirmed | shares compounds with tim10-1 inh | S. cerevisiae tim10-1 ts strain growth, BacTiter-Glo, 24 h | inhibition, % at 20 µM | 56% of 7,400 active | AID 463213;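 active = inhibition of yeast growth at or above a set limit in either of two repeat tests at 20 µM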;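 note: tim10-1 mutant grown at permissive 25 °C to find synthetic lethal compounds; 0% = DMSO yeast wells and 100% = medium wells without yeast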
# TIM10 conf: TIM10 yeast growth inhibition, confirmed; shares compounds with TIM10 inh; S. cerevisiae tim10 strain growth, BacTiter-Glo luminescence, 24 h; inhibition, % at 10 µM; AID 463215; 63% of 4,600 active;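 active = inhibition of yeast growth at or above a set limit in either of two replicates at 10 µM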;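 note: this counterscreen used the strain with wild-type TIM10; 0% = yeast with DMSO and 100% = medium wells lacking yeast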
# tim23-1 confirm: tim23-1 yeast growth inhibition, confirmed | inhibition, % at 20 µM | 83% of 4,400 active | S. cerevisiae tim23-1 growth, BacTiter-Glo luminescence, 24 h | shares compounds with tim23-1 inh;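 active = inhibition above about 39% in either of two replicate wells at 20 µM, limit read from the data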;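 note: temperature-sensitive tim23-1 mutant grown at 25 °C; 0% = DMSO wells with yeast and 100% = medium wells without yeast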
# An asterisk follows results filed as active; i = inactive; x = no result given.
SMILES,Rce1 inhib,PfHsp90 yeast 2,TIM10 inh,tim10-1 inh,tim23-1 inh,tim10-1 confirm,tim23-1 confirm,others
CCCCOP(=O)(c1ccc(N(C)C)cc1)C(O)c1ccc(OC)cc1 (configuration not stated),i,4,7,20,23,x,x,
CSc1nc2cc(Oc3cccc(Cl)c3Cl)c(Cl)cc2[nH]1,i,109*,55*,53*,74*,51*,-21,TIM10 conf=65*
CCN(CC)CCN(C(=O)c1ccc2c(c1)CCCC2)c1nc2cc(OC)c(OC)cc2s1,i,-20,49*,61*,66*,40*,61*,TIM10 conf=46*
CCCN(CC(=O)Nc1ccccc1OC)C(=O)c1ccc2c(c1)NC(=O)C(C)S2 (configuration not stated),x,12,1,-6,7,x,x,
N#C/C(=C\c1ccncc1)c1nc2ccccc2o1,i,x,42*,56*,72*,43*,61*,TIM10 conf=34*
O=C(ONC1=NCCCCC1)c1c(F)cccc1F,x,-49,44*,51*,53*,45*,59*,TIM10 conf=33*
O=C(NN=C1CCCCCC1)c1cc(-c2ccccc2)nc2ccccc12,i,5,19,24,28,x,x,
O=C(OCc1csc(Nc2ccccc2)n1)c1ccc(Cl)cc1,i,2,58*,47*,61*,25,44*,TIM10 conf=41*
Cc1ccc(NC(=O)CS(=O)CC(=O)Nc2ccccc2-c2ccc(C)o2)cc1 (configuration not stated),i,2,29,45*,50*,28*,47*,
Cc1ccc(NC(=O)Nc2c(C)[nH]c(=O)[nH]c2=O)cc1Cl,i,10,-2,-3,8,x,x,
C=CC(COCc1ccccc1)N([C@@H](Cc1ccccc1)C(=O)OC)S(=O)(=O)c1ccccc1Br (some centres not stated),x,-22,-6,9,2,x,x,
COC(=O)C(C)Oc1ccc(Cc2ncc(C(F)(F)F)cc2Cl)cc1 (configuration not stated),i,-8,-2,21,7,x,x,
COc1ccccc1C(C[N+](=O)[O-])c1c(N)n(C)c(=O)n(C)c1=O (configuration not stated),i,x,55*,57*,82*,61*,84*,TIM10 conf=64*
C=CCN1C(=NC(=O)COc2ccc(Cl)cc2)SC2CS(=O)(=O)CC21 (configuration not stated),i,7,-7,4,15,x,x,
CC1CCN(c2c([N+](=O)[O-])c(=O)oc3ccccc23)CC1,i,4,15,7,12,x,x,
Cc1[nH]nc(N=CC2=C(O)CC(c3ccco3)CC2=O)c1-c1ccc(Cl)cc1 (configuration not stated),i,3,21,25,27,x,x,
O=C(COc1ccccc1)Nc1c2c(nn1-c1ccc(F)cc1)CS(=O)(=O)C2,i,3,-6,-11,-2,x,x,
Cc1cc2c(c(C)c1Cl)C(c1ccc3c(c1)OCO3)CC(=O)O2 (configuration not stated),x,-43,-7,22,45,x,x,
C=CCCC1CN(CCCC)S(=O)(=O)c2c(F)cccc2O1 (configuration not stated),x,8,x,x,x,x,x,
Cc1ccc(-c2csc(NC(=O)c3cccc(C)c3)c2C(=O)O)cc1,i,30,83*,72*,83*,84*,89*,TIM10 conf=90*
CCN1CCN(C(=O)c2ccc3c(c2)N(Cc2ccc(C)cc2)CCS3)CC1,i,-19,3,21,8,x,x,
O=C(COc1ccc(Br)cc1Cl)NC(=O)NC1CCCC1,x,-68,26,42*,56*,41*,55*,
COc1ccc(C2/C=C\CN(C(=O)Nc3ccc(C(F)(F)F)cc3)CC(=O)N2Cc2ccc(F)cc2)cc1 (configuration not stated),i,9,47*,49*,53*,38*,48*,TIM10 conf=27
CCOc1ccccc1C(=O)Nc1cc(Cl)ccc1O,i,37,59*,62*,85*,54*,8,TIM10 conf=52*
COc1ccc(C(=O)/C=C2/C(=O)Nc3ccccc32)cc1,i,11,91*,84*,88*,88*,85*,TIM10 conf=80*
SMILES,Rce1 inhib,PfHsp90 yeast 2,TIM10 inh,tim10-1 inh,tim23-1 inh,tim10-1 confirm,tim23-1 confirm,others
CN1N=C(C(=O)N2CCc3c([nH]c4ccccc34)C2c2c(F)cccc2Cl)CCC1=O (configuration not stated),i,-1,13,16,19,x,x,
CN(C)/C=C1/N=C(c2ccccc2)OC1=O,i,-4,-1,-18,2,x,x,
COc1ccc(NC(=O)c2ccccc2F)cc1Cl,i,-27,-1,-20,-7,x,x,
Nc1ccccc1C#Cc1ccc2[nH]ccc2c1,i,0,25,44*,63*,7,53*,
Cc1ccc2cccc(OCC(=O)NCCC3=CCCCC3)c2n1,x,16,9,6,32,x,x,
Nc1ccc2nc(-c3ccccc3)sc2c1,i,x,24,23,41,x,x,
COc1ccc(/C=C/C(=O)c2ccc([N+](=O)[O-])o2)cc1,i,15,70*,45*,79*,16,-4,TIM10 conf=79*
CCN(C(=O)COC(=O)Cc1ccc(F)cc1)c1c(N)n(Cc2ccccc2)c(=O)[nH]c1=O,x,-13,2,-9,-15,x,x,
Cc1[nH]c2ccc(C(=O)N3CCN(c4ccccc4Cl)CC3)cc2c1C,i,8,40*,57*,51*,25,48*,TIM10 conf=12
Oc1ccc(Nc2nc(-c3ccccc3)nc3ccccc23)cc1,i,-9,42*,59*,61*,46*,59*,TIM10 conf=52*
O=C(NC(=S)NCCc1ccccc1)c1ccccc1,i,x,43*,45*,55*,20,48*,TIM10 conf=41*
N#C/C(=C\c1cccnc1)C(=O)Nc1ccc(Cl)cc1,i,25,61*,61*,76*,26,66*,TIM10 conf=38*
COc1ccccc1N1CCN(/N=C/C=C\c2ccccc2[N+](=O)[O-])CC1,i,-21,6,22,15,x,x,
CCSc1ccccc1C(=O)N1CCCC1,i,x,11,0,1,x,x,
O=C(NNC(=S)Nc1ccccc1Cl)C1CC1,i,1,-2,14,-10,x,x,
CNC(=O)c1c(NC(=O)CCS(=O)(=O)c2ccc(C)cc2)sc2c1CCN(C(=O)OC)C2,i,25,-4,-1,-1,x,x,
CCOC(=O)[C@@H]1[C@H]2COc3cc(OC)ccc3[C@H]2N2C(=O)N(c3ccc(C(F)(F)F)cc3)C(=O)[C@]12C,x,35,75*,77*,84*,84*,86*,TIM10 conf=73*
Cc1occc1C(=O)N/N=C/c1ccc(-c2ccccc2)cc1,x,-113,43*,59*,63*,56*,57*,TIM10 conf=41*
CCOC(=O)c1ccc(NC(=O)CCC2COc3ccccc3O2)cc1 (configuration not stated),i,x,36,41*,53*,36*,48*,
O=C(c1ccc(F)cc1Cl)N(Cc1ccco1)C1CCS(=O)(=O)C1 (configuration not stated),x,-14,4,-2,-5,x,x,
COc1ccc(-c2cc3c(=O)n(CC(=O)Nc4cccc(Cl)c4)nc(C)n3n2)cc1,i,-1,-3,17,10,x,x,
O=C(Nc1ccccc1C(=O)N1CCCCC1)NC1CCCCC1,x,2,-12,22,8,x,x,
CCN1C(=O)/C(=C\c2nc3ccccc3c(=O)n2CC)c2ccccc21,i,-9,47*,55*,56*,44*,57*,TIM10 conf=33*
